This is a sample that favours compounds with a hit; in the whole collection about 4.8% have one here.
SMARCA2 act = increases SMARCA2 function in MMTV reporter cells. activation, % at 9.1 µM. AID 652017. MG213 cells, MMTV-luciferase reporter, dexamethasone, overnight. hit rate 1% among 370,000; in the data active = activation above about 7.8%;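 note: 0% = vehicle wells and 100% = reference activator wells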
hcDAF-12 act = activators of H. contortus DAF-12 nuclear receptor; HEK293 hcDAF-12 lit1-tk-luc reporter, luminescence; 0% DMSO, 100% Δ7-dafachronic acid; activation, % at 6.8 µM; hit rate 1.4% among 370,000; AID 652067;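 active = activation above the mean of all tested compounds plus 3 SD, cut at about 5.5% in these data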;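 note: 100% = response to 3 µM Δ7-dafachronic acid high control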
DAX1 inh-1 = inhibitors of DAX1 repression of SF-1 activated StAR promoter; HEK293T StAR-luciferase reporter, SF-1/DAX-1 repression relief; inhibition, % at 6.8 µM; hit rate 1.1% among 370,000;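 active = inhibition above the mean over all tested compounds plus 3 SD, cut at about 3.6% in these data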;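 note: 0% = DAX-1 cells with DMSO and 100% = cells lacking DAX-1 with DMSO; higher inhibition means more luminescence from relief of DAX-1 repression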
ssDAF12 agonist = activates DAF-12 receptor from parasite S. stercoralis | HEK293 ssDAF-12/GRIP1 lit1-tk-luc reporter, luminescence; % of 3 µM dafachronic acid response | activation, % at 6.8 µM | hit rate 1% among 370,000;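 active = activation above the mean over all tested compounds plus 3 SD, cut at about 0.9% in these data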;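 note: 0% = DMSO-only wells and 100% = 3 µM delta7-dafachronic acid wells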
DAX1 inh-2 = NR0B1 (DAX1) inhibition; P51843; HEK293 Gal4-DAX1 luciferase reporter, luminescence; inhibition, % at 6.75 µM; hit rate 0.99% among 340,000; AID 504766;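 active = inhibition above the mean over all tested compounds plus 3 SD, cut at about 4.2% in these data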;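 note: 0% = DAX1-transfected cells with DMSO and 100% = empty-vector control cells with DMSO; inhibition shows as a rise in luminescence from relieved DAX1 repression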
hgDAF12 agonist = hgDAF-12 agonism, primary luciferase screen; activation, % at 6.8 µM; HEK293 GAL4-hgDAF12 UAS-luciferase reporter, agonist luminescence; normalized to butyrate control; hit rate 1.8% among 370,000;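 active = activation above a cutoff set at the mean of all screened compounds plus 3 SD, cut at about 10% in these data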;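 note: 0% = DMSO wells and 100% = sodium butyrate wells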
DAX1 inh confirm = confirmation of human DAX1 (NR0B1) inhibitors; shares compounds with DAX1 inh-1; HEK293T StAR-promoter luciferase reporter, SF-1/DAX-1 repression; inhibition, % at 6.8 µM; hit rate 87% among 2,400; AID 652134;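 active = inhibition above the average of every tested compound plus 3 SD, cut at about 3.8% in these data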;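 note: 0% = DAX-1 cells with DMSO and 100% = no DAX-1 control cells with DMSO; active compounds raise luminescence by relieving repression of the StAR reporter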
Target sequence (P51843 whole entry, looked up): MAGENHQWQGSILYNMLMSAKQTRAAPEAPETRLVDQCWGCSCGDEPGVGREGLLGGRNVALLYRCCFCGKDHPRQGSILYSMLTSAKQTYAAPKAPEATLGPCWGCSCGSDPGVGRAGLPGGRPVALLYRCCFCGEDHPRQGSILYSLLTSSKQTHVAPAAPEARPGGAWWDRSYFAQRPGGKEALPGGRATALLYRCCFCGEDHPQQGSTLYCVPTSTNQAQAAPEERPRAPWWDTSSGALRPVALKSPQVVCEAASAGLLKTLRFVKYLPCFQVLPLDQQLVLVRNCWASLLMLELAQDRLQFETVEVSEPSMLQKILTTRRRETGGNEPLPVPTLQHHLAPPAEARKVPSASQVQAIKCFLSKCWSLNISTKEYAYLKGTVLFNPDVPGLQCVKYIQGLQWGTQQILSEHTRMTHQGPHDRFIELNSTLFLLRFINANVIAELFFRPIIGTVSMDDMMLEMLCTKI
SF1 AF2mut Luc = counter-screen for DAX1 inhibitors: nonselective inhibitors with SF-1 AF2 mutant. inhibition, % at 6.8 µM. HEK293 StAR-luciferase, luminescence. AID 652136. hit rate 78% among 2,400. shares compounds with DAX1 inh-1;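 active = inhibition above the mean of all tested compounds plus 3 SD, cut at about 3% in these data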;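 note: 0% = DAX-1 transfected cells with DMSO and 100% = cells without DAX-1 with DMSO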
* marks the source's active call; other numbers are inactive results; nt = no result given.

SMILES	SMARCA2 act	hcDAF-12 act	DAX1 inh-1	ssDAF12 agonist	DAX1 inh-2	hgDAF12 agonist	DAX1 inh confirm	SF1 AF2mut Luc
CCCn1c(=N)n(CC(=O)c2cccs2)c2ccccc21	1	-4	0	-1	-1	-3	nt	nt
C/C(=N\NC(=O)c1ccc(O)cc1)c1ccc(NC(=O)Cc2ccccc2)cc1	4	2	5.5*	0	2	12*	3	1
CCN(CC)c1ccc(S(=O)(=O)N2CCOCC2)cc1NC(=O)COC(=O)c1cccnc1SC	2	0	5.3*	-1	1	1	-1	0
O=C(Nc1ccc(Br)cc1)N1CCc2ccccc2C1	3	1	5.3*	0	1	5	5.5*	3.0*
CCOC(=O)c1c(C)[nH]c(C(=O)NNC(=O)c2ccccc2F)c1C	1	2	5.1*	-1	2	10	8.3*	6.5*
CCC(=O)N1N=C(c2cccs2)CC1c1ccc(OC)cc1 (stereo not drawn)	2	0	0	-2	0	1	nt	nt
Cc1ccc(S(=O)(=O)Nc2cccc(-c3ccc(N4CCCCCC4)nn3)c2)cc1	4	1	4.9*	-1	0	6	7.5*	4.2*
CCCCn1c(N)c(N(C)C(=O)c2ccc(Br)o2)c(=O)[nH]c1=O	2	1	4.6*	-1	0	1	0	2
COc1ccc(NC(=O)c2ccccc2NC(=O)C2CC=CCC2C(=O)O)cc1 (stereo not drawn)	2	3	5.6*	0	2	12*	4.0*	3.4*
CCN(CC(=O)Nc1ccc2c(c1)OCCO2)C(=O)c1ccc(Cl)cc1Cl	3	3	6.0*	0	1	11*	7.5*	5.9*
O=C(Nc1ccc(F)cc1Cl)c1ccc2c(=O)n3c(nc2c1)CCC3	6	6.5*	8.8*	0	2	10*	8.6*	5.7*
COc1cccc(NC(=O)C(=O)N/N=C(\C)CC(=O)Nc2ccc(NC(C)=O)cc2)c1	4	2	5.8*	0	1	13*	5.9*	5.8*
Cc1ccc(/C=N/n2nnnc2N)o1	-4	-1	0	-1	0	-1	nt	nt
COc1ccc2sc(NC(=O)c3ccco3)nc2c1	2	4	6.2*	0	-2	10	10*	3
O=c1c2ccccc2sn1-c1ccc(S(=O)(=O)N2CCCC2)cc1	0	-1	0	-1	1	-3	nt	nt
CC(/C=C1\SC(=S)N(CCCC(=O)Nc2ccc(C(=O)O)cc2)C1=O)=C\c1ccccc1	1	-1	1	-1	0	0	nt	nt
COc1cc(-c2cnc3c(NC=O)cc(-c4ccc(C)cc4)cn23)cc(OC)c1OC	1	-2	11*	0	nt	-3	21*	-7
O=C(NCC1(N2CCCCC2)CCCCC1)c1ccc(NS(=O)(=O)c2ccccc2)cc1	0	1	8.9*	0	3	4	9.0*	5.6*
CC1CCN(S(=O)(=O)c2ccc(C(=O)Nc3ccccc3-c3nc4ccccc4[nH]3)cc2)CC1	9.7*	3	0	-1	1	0	nt	nt
CCCCN1CC(N2CCN(Cc3ccccc3)CC2)CS1(=O)=O (stereo not drawn)	1	0	0	-2	nt	-3	nt	nt
COc1ccc(N2CCN(C(=O)c3ccc(-c4ccccc4)cc3)CC2)cc1	-3	-2	0	-2	0	-1	nt	nt
COc1ccc(CC(=O)Nc2nc(OCCN3CCCC3=O)cnc2-c2cccc(C(F)(F)F)c2)cc1	-2	-1	0	-2	nt	-3	nt	nt
O=C(CNC(=O)c1cn2ccccc2n1)Nc1ccc(F)c(F)c1	6	2	6.2*	0	3	9	8.5*	5.7*
CC(=O)c1cc(-c2ccccc2-c2ccccc2)c(=O)n2c1CCC2	-2	-1	0	-2	nt	-1	nt	nt
N#Cc1ccc(S(=O)(=O)N2CCN(C(=O)c3cn(-c4ccccc4)nc3-c3cccnc3)CC2)cc1	-2	0	-1	-2	0	5	nt	nt
SMILES	SMARCA2 act	hcDAF-12 act	DAX1 inh-1	ssDAF12 agonist	DAX1 inh-2	hgDAF12 agonist	DAX1 inh confirm	SF1 AF2mut Luc
COC(=O)[C@H]1C[C@H](C(=O)O)[C@@H](C)C1(C)C	-2	-1	0	-1	1	3	nt	nt
O=C(C[C@H]1C[C@H](C(=O)N2CCOCC2)[C@@]2(CCC3CCCC3)c3[nH]c4cc(-c5ccco5)ccc4c3CCN2C1=O)NCCc1ccccn1	2	-2	4.6*	-1	-1	-3	-1	-1
CCCC(=O)Nc1ccc(NC(=O)c2ccccc2F)cn1	-2	-1	0	1	1	3	nt	nt
CCC[C@H]1[C@@H](NC(=O)C2CCCCC2)CC[C@@]23CCCN2C(=O)CCC[C@@H]13	nt	-1	nt	-1	nt	-1	nt	nt
O=C(N/N=C/c1ccoc1)c1ccccc1F	5	2	5.3*	0	1	4	3.7*	3.3*
CC(COc1ccccc1)OC(=O)Nc1ccccc1 (stereo not drawn)	3	2	1	-1	1	4	nt	nt
CCc1ccc(OCC(=O)O/N=C(\N)c2ccncc2)c(Br)c1	5	5	7.6*	0	2	12*	7.0*	4.8*
O=C(N/N=C/c1ccc(OC(=O)c2cccs2)cc1)c1ccccn1	6	5	6.9*	0	1	7	8.1*	4.7*
O=C(Nc1ccccc1Oc1ccccc1)c1cc([N+](=O)[O-])ccc1Cl	-6	-2	-2	-2	-2	1	nt	nt
O=C(NNC(=S)Nc1ccc(Cl)cc1)c1ccccc1	2	5	4.5*	0	1	8	7.1*	4.2*
C[C@H](NS(=O)(=O)c1ccc(Cl)cc1)C(=O)OCC(=O)Nc1cc(S(=O)(=O)N2CCOCC2)ccc1Cl	-1	0	7.7*	-1	0	1	1	0
Cc1ccsc1C(=O)OCC(=O)c1cc(C)n(C)c1C	0	5	4.8*	0	-3	3	6.0*	-1
CC1(Cc2ccc3c(c2)OCO3)C(=O)Nc2c(Cl)ccc(Cl)c21 (stereo not drawn)	-2	-2	0	-1	nt	1	nt	nt
COc1ccc(C2=C/C(=C\c3ccc(OC(C)=O)cc3)C(=O)O2)cc1	-1	1	1	-2	-1	0	nt	nt
Cc1ccnc(NC(=O)c2ccc3c(c2)NC(=O)C(C)S3)c1 (stereo not drawn)	0	4	11*	0	-2	6	9.2*	3.9*
CCOCCCNC(=O)C(c1ccc(OC)cc1)N(Cc1cccs1)C(=O)c1ccccn1 (stereo not drawn)	1	-2	-1	-2	-1	-2	nt	nt
